Measurements published in PubChem BioAssay AID1159580 (chemical genetic matrix, 2015).
Several values for one entry are separate records, joined by “and”; a condition that tells them apart may be missing. Equal entries are not always repeated. The whole screen tested about 5,500 compounds, of which about 2,000 (36%) were called active. Inconclusive results (about 18%) are left out. No stated cut-off is given here; in the data, active means normalized growth mostly below about 0.91 (no sharp cut-off); inconclusive means no clear call, values can overlap the other calls; inactive means mostly above about 0.92. Some of the results follow.

Test: chemical genetic growth profiling, strain panel (AID 1159580);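 further: tested at 20 µM; growth read once vehicle control cultures reached saturation at 30 °C; 1 = growth at the plate median or of vehicle wells; lower values mean less growth of the strain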
Conditions: growth OD

Measured: normalized growth

O=c1[nH]c2ccccc2n1C1CCN(CCCC(c2ccc(F)cc2)c2ccc(F)cc2)CC1
active: S. cerevisiae deletion strains, locus YLL001W, strain dnm1, active compounds read low 0.893 | S. cerevisiae deletion strains, locus YLR320W, strain mms22, active compounds read low 0.784 | S. cerevisiae deletion strains, locus YMR058W, strain fet3, active compounds read low 0.897 | S. cerevisiae deletion strains, locus YMR205C, strain PFK2, active compounds read low 0.859 | S. cerevisiae deletion strains, locus YNL248C, strain rpa49, active compounds read low 0.878 | S. cerevisiae deletion strains, locus YOR001W, strain rrp6, active compounds read low 0.817 | S. cerevisiae deletion strains, locus YOR083W, strain WHI5, active compounds read low 0.857 | S. cerevisiae deletion strains, locus YOR270C, strain vph1, active compounds read low 0.449 | S. cerevisiae deletion strains, locus YOR290C, strain snf2, active compounds read low 0.638
inactive: S. cerevisiae deletion strains, locus YJR075W, strain HOC1, active compounds read low 0.954 and 0.993 | S. cerevisiae deletion strains, locus YKL009W, strain mrt4, active compounds read low 0.963 | S. cerevisiae deletion strains, locus YKL068W, active compounds read low 0.993 | S. cerevisiae deletion strains, locus YKL085W, strain MDH1 (second series), active compounds read low 0.99 | S. cerevisiae deletion strains, locus YKL085W, strain MDH1, active compounds read low 0.99 | S. cerevisiae deletion strains, locus YKL160W, strain elf1, active compounds read low 0.914 | S. cerevisiae deletion strains, locus YKL190W, strain CNB1, active compounds read low 0.974 | S. cerevisiae deletion strains, locus YKR001C, strain vps1, active compounds read low 0.939 | S. cerevisiae deletion strains, locus YKR026C, strain gcn3, active compounds read low 1.03 | S. cerevisiae deletion strains, locus YKR091W, strain srl3, active compounds read low 1.01 | S. cerevisiae deletion strains, locus YLL026W, active compounds read low 0.988 | S. cerevisiae deletion strains, locus YLL041C, strain sdh2, active compounds read low 1.02 | S. cerevisiae deletion strains, locus YLR027C, strain aat2, active compounds read low 0.927 | S. cerevisiae deletion strains, locus YLR039C, strain RIC1, active compounds read low 1.02 | S. cerevisiae deletion strains, locus YLR058C, strain SHM2, active compounds read low 0.977 | S. cerevisiae deletion strains, locus YLR102C, strain apc9, active compounds read low 0.993 | S. cerevisiae deletion strains, locus YLR113W, strain HOG1, active compounds read low 0.967 | S. cerevisiae deletion strains, locus YLR221C, strain rsa3, active compounds read low 0.932 | S. cerevisiae deletion strains, locus YLR258W, strain gsy2, active compounds read low 0.981 | S. cerevisiae deletion strains, locus YLR262C, strain YPT6 (second series), active compounds read low 1.06 | S. cerevisiae deletion strains, locus YLR262C, strain YPT6, active compounds read low 1.04 | S. cerevisiae deletion strains, locus YLR268W, strain sec22, active compounds read low 0.98 | S. cerevisiae deletion strains, locus YLR330W, strain CHS5, active compounds read low 0.995 | S. cerevisiae deletion strains, locus YLR342W, strain FKS1 (second series), active compounds read low 0.94 | S. cerevisiae deletion strains, locus YLR342W, strain FKS1, active compounds read low 0.936 | S. cerevisiae deletion strains, locus YLR357W, strain rsc2, active compounds read low 0.877 | S. cerevisiae deletion strains, locus YLR370C, strain arc18, active compounds read low 0.962 | S. cerevisiae deletion strains, locus YLR371W, strain rom2, active compounds read low 0.989 | S. cerevisiae deletion strains, locus YLR384C, strain iki3, active compounds read low 1.04 | S. cerevisiae deletion strains, locus YLR418C, strain cdc73, active compounds read low 0.921 | S. cerevisiae deletion strains, locus YML016C, strain PPZ1, active compounds read low 0.992 | S. cerevisiae deletion strains, locus YML032C, strain rad52, active compounds read low 0.972 | S. cerevisiae deletion strains, locus YML120C, strain ndi1, active compounds read low 0.939 | S. cerevisiae deletion strains, locus YML124C, strain tub3, active compounds read low 1 | S. cerevisiae deletion strains, locus YMR078C, strain ctf18, active compounds read low 0.983 | S. cerevisiae deletion strains, locus YMR125W, strain sto1, active compounds read low 0.995 | S. cerevisiae deletion strains, locus YMR129W, active compounds read low 0.966 | S. cerevisiae deletion strains, locus YMR223W, strain ubp8, active compounds read low 0.978 | S. cerevisiae deletion strains, locus YMR231W, strain pep5, active compounds read low 1.02 | S. cerevisiae deletion strains, locus YMR263W, strain SAP30, active compounds read low 0.986 and 0.997 | S. cerevisiae deletion strains, locus YMR307W, strain GAS1, active compounds read low 1.04 and 0.999 | S. cerevisiae deletion strains, locus YNL067W, strain RPL9B, active compounds read low 0.987 | S. cerevisiae deletion strains, locus YNL071W, strain lat1, active compounds read low 1.01 | S. cerevisiae deletion strains, locus YNL128W, strain TEP1, active compounds read low 0.965 | S. cerevisiae deletion strains, locus YNL153C, strain GIM3, active compounds read low 0.974 | S. cerevisiae deletion strains, locus YNL183C, strain NPR1, active compounds read low 0.937 | S. cerevisiae deletion strains, locus YNL197C, strain WHI3, active compounds read low 1.1 | S. cerevisiae deletion strains, locus YNL209W, strain ssb2, active compounds read low 1.02 | S. cerevisiae deletion strains, locus YNL224C, strain SQS1, active compounds read low 1.01 | S. cerevisiae deletion strains, locus YNL233W, strain BNI4, active compounds read low 0.985 | S. cerevisiae deletion strains, locus YNL250W, strain rad50, active compounds read low 0.986 | S. cerevisiae deletion strains, locus YNL271C, strain bni1, active compounds read low 1.01 | S. cerevisiae deletion strains, locus YNL298W, strain CLA4, active compounds read low 1.01 | S. cerevisiae deletion strains, locus YNL307C, strain MCK1, active compounds read low 0.927 | S. cerevisiae deletion strains, locus YNL322C, strain KRE1 (second series), active compounds read low 1.03 | S. cerevisiae deletion strains, locus YNL322C, strain KRE1, active compounds read low 0.99 | S. cerevisiae deletion strains, locus YNR049C, strain mso1, active compounds read low 0.991 | S. cerevisiae deletion strains, locus YNR052C, strain pop2, active compounds read low 0.996 | S. cerevisiae deletion strains, locus YOL006C, strain TOP1, active compounds read low 0.848 | S. cerevisiae deletion strains, locus YOL012C, strain htz1 0.998 | S. cerevisiae deletion strains, locus YOL147C, strain pex11, active compounds read low 1 | S. cerevisiae deletion strains, locus YOR061W, strain CKA2, active compounds read low 0.972 | S. cerevisiae deletion strains, locus YOR069W, strain VPS5, active compounds read low 0.991 | S. cerevisiae deletion strains, locus YOR070C, strain gyp1, active compounds read low 0.963 | S. cerevisiae deletion strains, locus YOR080W, strain dia2, active compounds read low 1 | S. cerevisiae deletion strains, locus YOR083W, strain WHI5 (second series), active compounds read low 0.874 | S. cerevisiae deletion strains, locus YOR106W, strain vam3, active compounds read low 0.92 | S. cerevisiae deletion strains, locus YOR136W, strain idh2, active compounds read low 0.986 | S. cerevisiae deletion strains, locus YOR144C, strain elg1, active compounds read low 1 | S. cerevisiae deletion strains, locus YOR184W, strain ser1, active compounds read low 0.894 | S. cerevisiae deletion strains, locus YOR231W, strain MKK1, active compounds read low 0.984 | S. cerevisiae deletion strains, locus YOR265W, strain rbl2, active compounds read low 0.992 | S. cerevisiae deletion strains, locus YOR316C, strain cot1, active compounds read low 0.995 | S. cerevisiae deletion strains, locus YPL051W, strain arl3, active compounds read low 0.954 | S. cerevisiae deletion strains, locus YPL055C, strain LGE1, active compounds read low 0.924 | S. cerevisiae deletion strains, locus YPL078C, strain atp4, active compounds read low 0.956 | S. cerevisiae deletion strains, locus YPL106C, strain sse1, active compounds read low 1.07 | S. cerevisiae deletion strains, locus YPL240C, strain hsp82, active compounds read low 1.02 | S. cerevisiae deletion strains, locus YPL241C, strain CIN2, active compounds read low 0.986 and 1 | S. cerevisiae deletion strains, locus YPL256C, strain CLN2, active compounds read low 0.965 | S. cerevisiae deletion strains, locus YPR119W, strain clb2, active compounds read low 0.995 | S. cerevisiae deletion strains, locus YPR141C, strain kar3, active compounds read low 0.996 | S. cerevisiae deletion strains, locus YPR163C, strain tif3, active compounds read low 1 | S. cerevisiae deletion strains, locus YPR167C, strain met16, active compounds read low 0.986 | S. cerevisiae deletion strains, strain wtn01, active compounds read low 0.989 | S. cerevisiae strains, strain wild type, active compounds read low 0.993
